Test [1] in a line: qHTS to identify inhibitors of the type 1 interferon - major histocompatibility complex class I in skeletal muscle: primary screen against the NCATS LOPAC collection (AID 1347405).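 Also: human myoblasts with HiBiT tag on endogenous HLA-B stimulated by IFN-beta; lytic HiBiT luminescence reporting HLA-B protein level.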 Also: potency is read from the fitted curve at half-maximal effect. An outline of the steps: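 First, engineered myoblasts carrying HLA-B-HiBiT were seeded in medium lacking dexamethasone with 4 ng/ml IFN-beta. After 1 hr, compounds were pinned in (top 46 uM final, 7 points). After 24 hrs at 37 C, luminescence was measured following 10 min lysis.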

A short description of test [2]: qHTS for inhibitors of adenylyl cyclases using a fission yeast platform: a pilot screen against the NCATS LOPAC library (AID 1347410). In short, it runs like this: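 Read-out: fbp1-GFP fluorescence by laser scanning cytometry (488 nm laser), a gain of signal when AC/cAMP-PKA signalling is inhibited. Strain CHP2027 expressing AC9, GNAS and PDE4D2; compounds at up to 57 µM; 18 h, 30C.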
Background: In qHTS, concentration-response curves come from the screen itself.

A short description of test [3]: Inflammasome Signaling qHTS Counterscreen: IL-1-beta AlphaLISA counterscreen against the NCATS CANVASS Library (AID 1347381).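 Also: cell-free check with purified IL-1β in medium and no THP-1 cells; series mostly up to about 57 µM.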 An outline of the steps:
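Purified IL-1-beta (4 pg/well) + compound, 11-pt conc. series; acceptor beads 6 ug/mL + biotin-Ab 0.6 nM final, 1 h RT; SA-donor 24 ug/ml final, 30 min dark RT; read ex 680/em 615.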

The nature of test [4]: Cytotoxicity qHTS for assessment of Hepg2 cells membrane integrity screened against the NCATS CANVASS Library (AID 1347387). An outline of the steps: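 Cells were seeded at 2000 per well and left overnight to attach. Compounds were pin-transferred to give 0.59 nM - 46 uM in an 11-point series and incubated 5 hr at 37C. CytoTox-ONE reagent was added and, after 10 min at room temperature, fluorescence (ex 560, em 590 nm) was read.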

Test [5] in a line: qHTS for Activators of p53 Stress Response Pathway screened against the NCATS CANVASS Library (AID 1347388). In short, it runs like this:
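p53RE-bla HCT-116 cells (4000/well) were plated 5 h at 37C, exposed to compounds for 16 h at 37C over an 11-point concentration series, then loaded with CCF4 for 2 h at room temperature; 460/530 nm emission ratio read.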

Test [6] can be described thus: qHTS assay for small molecule disruptors of mitochondrial membrane potential screened against the NCATS CANVASS Library (AID 1347389). Also: series mostly up to about 46 µM; nearly all actives have a fitted effect of over 60% in size. In short, it runs like this: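 Mitochondrial depolarization in HepG2 cells is scored as a falling aggregate-to-monomer fluorescence ratio after 1 hr compound exposure and 30 min staining with Mito-MPS dye at 37C, each compound tested as an 11-point titration.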

Test [7] in a line: qHTS for activators of dead-cell proteases activity screened against the NCATS CANVASS Library (AID 1347392).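 Also: luminescence from protease leaking out of membrane-damaged cells cleaving impermeant substrate; rising signal means more cytotoxicity.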 An outline of the steps: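 Cytotoxicity in HepG2 cells was assessed by released protease cleaving AAF-aminoluciferin, with luminescence as signal. Exposure lasted 5 h at 37C across an 11-point series.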
Test [8] is described as follows: qHTS for inhibitors of ER calcium dysfunction: SERCaMP assay screened against the NCATS CANVASS Library (AID 1347393).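 Also: series mostly up to about 77 µM; lower secreted reporter signal means inhibitor of ER calcium depletion; nearly all actives have a fitted effect of over 40% in size.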 An outline of the steps: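 qHTS in SH-SY5Y reporter cells: 16 h compound pretreatment, 4 h thapsigargin, then secreted Gaussia luciferase measured by luminescence.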
Test [9] is described as follows: Vero-766 cells viability qHTS against the NCATS CANVASS Library: Counterscreen for Zika virus inhibition assay (AID 1347394). Also: series mostly up to about 46 µM; nearly all actives have a fitted effect of over 60% in size. An outline of the steps: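 CellTiter-Glo luminescence, lower signal indicating cytotoxicity. Vero 766 cells without Zika virus, 1000 cells/well, plated overnight, then treated 72 h at 37C across an 11-point series.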
The nature of test [10]: qHTS for inhibitors of Wild type Zika virus screened against the NCATS CANVASS Library (AID 1347396).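 Also: ATP luminescence of surviving cells so rescue from viral cell killing; series mostly up to about 46 µM.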 In short, it runs like this: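 Vero 766 cells, 1000/well, o/n attach; cpds pin-transferred (11-pt qHTS); WT Zika added; 72 h, 37C, 5% CO2; CellTiter Glo lumi. Uninfected + vehicle = 100% inhibition.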
Test [11] in a line: Viability qHTS for inhibitors of the SERCaMP assay screened against the NCATS CANVASS Library (AID 1347400). Also: series mostly up to about 92 µM; nearly all actives have a fitted effect of over 70% in size. In short, it runs like this:
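Seed SH-SY5Y-GLuc SERCaMP MJH297 cells at 1000 per well, incubate 4 h, add compounds across an 11-point range, incubate 48 h at 37C, then add CellTiter-Glo and read luminescence.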

The nature of test [12]: Redox Reaction Profiling qHTS: Assay Interference Panel against the NCATS CANVASS Library (AID 1347401). In short, it runs like this: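 Quantitative HTS over an 11-point series was run in HEPES pH 7.3 with 50 mM NaCl, 200 uM DTT and 5 uM resazurin. Initial and 15-min resorufin fluorescence readings were taken.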
The target in test [13] is Protein phosphatase 1D (Homo sapiens) (UniProt O15297). Kind of test: RapidFire Mass Spectrometry qHTS Assay for Modulators of WT P53-Induced Phosphatase 1 (WIP1) (AID 1347424).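 Also: amount of dephosphorylated VEPPL-S-QETFS peptide product formed by WIP1; series mostly up to about 63 µM.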 An outline of the steps: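 Mass-spectrometric measurement of dephosphorylated peptide after a 5 min room-temperature reaction of 10 nM WIP1 with 2 uM phosphopeptide, following 1 h compound preincubation in 30 mM MgCl2 buffer.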
Protein phosphatase 1D (Homo sapiens), sequence (O15297 whole entry, looked up): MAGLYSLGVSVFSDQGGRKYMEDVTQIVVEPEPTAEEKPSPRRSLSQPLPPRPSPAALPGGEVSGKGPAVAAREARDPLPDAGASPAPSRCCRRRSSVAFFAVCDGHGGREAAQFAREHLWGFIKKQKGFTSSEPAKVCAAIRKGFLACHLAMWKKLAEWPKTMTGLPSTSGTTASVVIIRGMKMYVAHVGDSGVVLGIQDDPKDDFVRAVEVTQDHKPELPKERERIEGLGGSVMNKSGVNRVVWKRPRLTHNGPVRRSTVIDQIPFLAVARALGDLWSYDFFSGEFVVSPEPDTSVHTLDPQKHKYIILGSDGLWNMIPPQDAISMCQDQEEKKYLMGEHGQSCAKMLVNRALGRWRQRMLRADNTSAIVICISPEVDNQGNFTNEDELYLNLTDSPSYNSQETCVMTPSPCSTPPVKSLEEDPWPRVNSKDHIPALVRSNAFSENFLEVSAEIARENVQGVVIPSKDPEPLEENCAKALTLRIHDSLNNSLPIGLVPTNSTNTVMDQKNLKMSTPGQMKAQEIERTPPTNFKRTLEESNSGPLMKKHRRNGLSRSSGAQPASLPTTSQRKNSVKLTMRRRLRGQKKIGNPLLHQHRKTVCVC

For test [14] the target is unchanged. Description: Rhodamine-PBP qHTS Assay for Modulators of WT P53-Induced Phosphatase 1 (WIP1) (AID 1347425). An outline of the steps:
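Read-out: Rhodamine-PBP fluorescence (ex 525/em 598 nm) for released Pi, read each minute for 11 min after adding 10 uM VEPPL-pS-QETFS; signal taken as f1 minus pre-substrate f0. Enzyme 5 nM WIP1 with 1 hr room-temperature compound preincubation.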

A short description of test [15]: Primary qHTS for inhibitors of La Crosse Virus (LACV) - induced cell death in SH-SY5Y cells (AID 1508616).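 Also: top concentration of the series differs between compounds; higher means more rescue of cells from virus-induced death.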 In short, it runs like this: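 SH-SY5Y, 6000 cells/well; cpd via pin tool in DMSO; LACV 0.01 MOI; 6 d 37C 5% CO2; ATPLite, 5 min RT; luminescence normalized to ±virus DMSO controls.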
Test [16] can be described thus: qHTS to identify inhibitors of the type 1 interferon - major histocompatibility complex class I in skeletal muscle: primary screen against the NCATS Mechanism Interrogation Plate v5.0 (MIPE) Libary (AID 1347411). Also: nearly all actives have a fitted effect of over 65% in size. An outline of the steps:
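Seed engineered human myoblasts (HLA-B HiBit) in medium without dexamethasone containing 4 ng/ml IFN-beta; after 1 hr add compound titrations (top 46 uM final). Incubate 24 hrs at 37 C, lyse 10 min with HiBiT reagent, read luminescence.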

Test [17] can be described thus: Validation qHTS assay for inhibitors of Activation Induced Cytidine Deaminase (AID): UDG Counterscreen signal (AID 1347427). An outline of the steps:
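Fluorescence at 560 nm excitation, 665 nm emission reports UDG signal after 250 mM NaOH (2x) addition and 30 min. Enzymes (AID 1 uM, UDG 2 U/mL, at 4/3x) preincubated 10 min with compound, then 4 h with 4x 250 nM DJC20/DJC23 substrate at room temperature.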

Test [18] addresses Single-stranded DNA cytosine deaminase (Homo sapiens) (UniProt Q9GZX7). Description: Validation qHTS assay for inhibitors of Activation Induced Cytidine Deaminase (AID): AID signal (AID 1347429). Also: potency is read from the fitted curve at half-maximal effect. In short, it runs like this: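 Steps: dispense AID with UDG; pin-transfer compound up to 114 uM final; add DJC20/DJC23 substrate and hold 4 hr at room temperature; add NaOH, hold 30 min; read FRET signal (540/590 nm).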

Results filed as inconclusive are left out. Entries that show only a call come without a potency. Calls of active or inactive are those of the source. Calls follow the shape of the dose curve; as a rule, active = well fitted curve in the direction sought with a large enough effect; inconclusive = small, poorly fitted or top-dose-only effect, or another doubt; inactive = no such curve, though single readings can be large; an effect the other way counts as inactive or inconclusive.

Single-stranded DNA cytosine deaminase (Homo sapiens), sequence (Q9GZX7 whole entry, looked up): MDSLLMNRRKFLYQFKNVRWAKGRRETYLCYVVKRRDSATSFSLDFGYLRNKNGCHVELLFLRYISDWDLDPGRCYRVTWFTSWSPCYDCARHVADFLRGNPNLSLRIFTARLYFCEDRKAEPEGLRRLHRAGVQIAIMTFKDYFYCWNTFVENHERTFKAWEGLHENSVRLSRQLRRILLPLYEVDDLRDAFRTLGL

As for `Cn1c(=O)c(-c2c(Cl)cccc2Cl)cc2cnc(Nc3ccc(N4CCOCC4)cc3)nc21`, in test [1], the Potency was 0.631 µM (active). The compound was called inactive in test [2].
The like results for `O=C(Nc1ccncc1)c1cc([N+](=O)[O-])ccc1Cl` were, in that order, 15.8 µM (active) and “inactive”.
As to `O=C(O)c1cc(O)c(O)c(O)c1`, the outcome in [3], in [4], in [5], in test [7], in [10] and in test [12] was inactive. Further, the compound was classed as inactive in test [14]. Further, the Potency entry in [6], in [8], in [9], in test [11], in test [13] and in [15] was “inactive” in each case.
With `CS(=O)(=O)c1ccc(-n2nc(C(F)(F)F)cc2-c2ccc(F)cc2)cc1`, the Potency entry in [1] is “inactive”. For the same compound, in [2], the result was inactive.
On to `CCN1/C(=C/C(C)=O)Sc2ccc(OC)cc21`, for which the Potency entry in [1], in test [16], in test [17], in [18] and in test [15] was “inactive” in each case. The compound was called inactive in [2].
As for `O=C(CCSCc1ccco1)NNC(=O)N1Cc2ccccc2Oc2ccc(Cl)cc21`, the Potency result in [1] is “inactive”. In addition, in test [2], the outcome was inactive.
Turning to `COc1cc(SC)ccc1C(=O)N1CCC(Cc2ccccc2)CC1`, the Potency result in test [1], in test [16], in test [18] and in [15] was “inactive” in each case. For the same compound, in test [2], the compound was called inactive.
Take `CN(CCCOc1ccc(Cc2ccccc2)cc1)CCC(=O)O`: the Potency result in test [1] is “inactive”. For the same compound, the outcome in test [2] was inactive.
On to `Nc1nc2ccc(Cl)cc2n2c(-c3ccccc3)nnc12`, for which the Potency entry in test [1] is “inactive”. Further, the result in test [2] was inactive.
As for `COc1ccc2c(c1)CCC1C2CC[C@@]2(C)C1CC[C@@H]2NCCCCCCN1C(=O)CCC1=O` (some centres undefined), the Potency result in test [1], in test [17] and in test [18] was “inactive” throughout. In test [2], the call was inactive.
Turning to `O=C1C(SCCO)=C(SCCO)C(=O)c2ccccc21`, the Potency in test [1] and in [18] was 10 µM (active) each time. For the same compound, the outcome in test [2] was inactive. In addition, the Potency result in test [17] is “inactive”.
Consider `COc1ccc(Br)cc1S(=O)(=O)NC(=O)/C=C/c1ccccc1Cc1ccc2ccccc2c1`, for which, in test [1], the Potency result is “inactive”. Besides, the compound was classed as inactive in [2].
As for `COCCOc1cc2nc[nH]c(=O)c2cc1OCCOC`, the Potency entry in test [1] was “inactive”. For the same compound, the compound was called inactive in test [2].
Consider `COCCOc1cc2ncnc(Cl)c2cc1OCCOC`, for which, in [1], the Potency entry was “inactive”. Moreover, in [2], the result was inactive.
For `CC(C)(NS(=O)(=O)c1ccc(Oc2ccc(F)cc2)cc1)C(=O)NO`, the Potency entry in test [1] is “inactive”.
Consider `O=C1NC(=O)c2c1c(-c1ccccc1)cc1[nH]c3ccc(O)cc3c21`, for which, in [1], the Potency is 14.1 µM (active).
On to `O=[N+]([O-])c1ccc(CNc2nc(NCc3cccc(C(F)(F)F)c3)nc3nc[nH]c23)cc1`, for which the Potency result in test [1] was “inactive”. Besides, in test [2], the result was inactive.

For the origin of these results see PubChem BioAssay (NCATS).
